# An excerpt weighted towards active compounds, which were near 6.6% of everything screened.
# HepG2 viability – kills HepG2 cells in TGF-b inhibitor counter-screen | actives 0.76% (n = 410,000) | HepG2 CAGA-GFP viability, ATP luminescence, 18 h | Potency, µM (series often up to 46.1 µM), inactives show at the top dose activity change, negative = cytotoxicity, usual class: cytotoxic
#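 CellTiter-Glo luminescence gave cytotoxicity after 18 hours at 37 degrees C. The cells were HepG2 CAGA-GFP in 1% FBS DMEM, stimulated with 500 pg/mL TGF-beta after compound addition. %Activity was normalised to no-cell wells (complete cell-killing) and DMSO (no toxicity), and curves were fitted and classified.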
# KB-3-1 tox – KB-3-1 parental cell cytotoxicity | actives 1.4% (n = 400,000) | AID 1347075 | KB-3-1 viability, CellTiter-Glo ATP luminescence, 72 h | Potency, µM (series often up to 46.1 µM), usual class: cytotoxic; note: % is set by controls: 0 for no effect and ±100 for the full control effect; nearly all actives have a fitted effect of over 60% in size
#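 Cytotoxicity measured as CellTiter-Glo luminescence after 72 h at 37 C. Compound titrations were pinned onto drug-naive KB-3-1 parental adenocarcinoma cells grown in DMEM with 10% FBS, and normalized data fitted to concentration-response curves.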
# KB-V1 cytotox – kills drug-selected multidrug resistant KB-V1 cells; KB-V1 MDR cells viability, CellTiter-Glo, 72 h; Potency, µM (doses to about 46.1 µM), usual class: cytotoxic; actives 3.4% (n = 400,000); note: % is set by controls: 0 for no effect and ±100 for the full control effect; nearly all actives have a fitted effect of over 60% in size
#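 Compound-treated KB-V1 multidrug-resistant cells, 72 h, 37 degrees C; viability by CellTiter-Glo. Fitted qHTS curves give the values.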
# TGFb inhibitor – TGF-b pathway inhibition | actives 1.2% (n = 410,000) | Potency, µM (titrated, usually from 46.1 µM), for the others: top-dose activity, negative = inhibition, actives largely listed as inhibitors | HepG2 CAGA-GFP TGF-b/SMAD3 reporter, GFP fluorescence, 18 h; TGF-beta stimulated, 500 pg/mL final; note: % is set by controls: 0 for no effect and ±100 for the full control effect; nearly all actives have a fitted effect of over 65% in size
#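 HEPG2 CAGA-GFP reporter cells (1000/well, DMEM with 1% FBS) received compounds, then recombinant TGF-beta at 500 pg/mL final for 18 hours at 37 degrees C. Per-cell GFP summed per well was normalised to unstimulated and stimulated DMSO controls before curve fitting.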
# HT1080 IDH1KD tx – kills HT-1080 cells with IDH1 knockdown; actives 2% (n = 360,000); Potency, µM (titrated, usually from 46.1 µM), for inactives: at the highest dose activity, negative = toxicity, hits mostly cytotoxic; AID 686971; HT-1080 IDH1 knockdown viability, ATP luminescence, 48 h;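 note: 0% = DMSO wells and -100% = cell-free medium wells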
#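 Luminescent ATP read-out (CellTiter-Glo, 10 min at room temperature) after 48 h compound exposure at 37 °C gave viability of IDH1-knockdown HT-1080 cells. Activity was normalised to DMSO and cell-free wells, then fitted as concentration-response curves.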
# HT1080-NT tox – kills 2HG-producing HT-1080-NT fibrosarcoma cells; HT-1080-NT fibrosarcoma viability, CellTiter-Glo ATP luminescence, 48 h; Potency, µM (titrated, usually from 46.1 µM), without a hit: top-dose activity, negative = less viability, hits mostly cytotoxic; actives 1.6% (n = 360,000); AID 686970;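 note: NT is the 2HG producing partner of a matched IDH1 knockdown line; 0% = DMSO-treated cells and -100% = media-only wells without cells; nearly all actives have a fitted effect of over 55% in size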
#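 Fibrosarcoma NT cells, 750 per well in 5% FBS RPMI, were exposed to compound for 48 hours. Viability: CellTiter-Glo luminescence.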
# Active calls of the source: *; i = inactive; ? = inconclusive; · = no result given; ! = not active in a repeat. Calls come from the whole dose curve; as a rule, active = well fitted curve in the direction sought with a large enough effect; inconclusive = small, poorly fitted or top-dose-only effect, or another doubt; inactive = no such curve, though single readings can be large; an effect the other way counts as inactive or inconclusive. Potency is the fitted concentration of half-maximal effect.
SMILES,HepG2 viability,KB-3-1 tox,KB-V1 cytotox,TGFb inhibitor,HT1080 IDH1KD tx,HT1080-NT tox
COc1ccc(CC(=O)Nc2sc3c(c2C(=O)Nc2cccc(C)c2)CCCCC3)cc1,-18.4%,·,·,-23.0%,·,·
COc1ccc(/C=N/NC(=O)C2COc3ccccc3O2)cc1OC (stereo not drawn),4.4%,i,i,-17.8%,1.9%,-0.4%
COc1ccc(CCN2C(=O)c3[nH]nc(-c4ccccc4O)c3C2c2cccc(OC)c2)cc1 (stereo not drawn),-70.4%,·,·,?,·,·
CCn1c(=O)cc(SCC(=O)NCc2ccccc2OC)c2ccccc21,-25.9%,?,?,7.3%,·,·
CCCCCCC[C@@H](C/C=C/CCC(=O)N(C)C/C(=C/Cl)C/C(=C\C(=O)N1C[C@H](O)CC1=O)OC)OC,-104.0%,i,i,15.8µM*,?,23.1µM*
Cc1ccc(C(=O)/C=C/c2ccc(Br)cc2)o1,-27.0%,i,i,0.0%,-9.4%,-21.6%
Clc1nccnc1N/N=C/c1ccc(Br)cc1,12.6µM*,?,i,-25.4%,-26.6%,-28.8%
CCCC1=Nc2cc(C(=O)N3CCC(C(N)=O)CC3)ccc2Sc2ccccc21,-1.2%,i,i,18.6%,-6.8%,-4.8%
Clc1ccccc1OCCNc1nc(NCC2CC2)nc2ccsc12,-33.1%,i,?,?,18.4µM*,?
CC/C(=N/NC(=O)c1ccc(Br)o1)c1ccc(Cl)cc1,11.3%,i,14.6µM*,17.5%,15.3%,15.8%
Cc1cc(C)cc(OCC(=O)NCC2(N(C)C)CCCCC2)c1,12.2%,i,i,2.4%,·,·
Cn1c(=O)c(C(=O)NC2CCCCCCC2)c(O)c2ccccc21,0.9%,i,20.6µM*,-6.1%,-1.9%,4.7%
CC(C)NC1=C(Cl)C(=O)c2ccccc2C1=O,8.91µM*,?,i,10µM*,7.08µM*,?
CC1=C(O)C(=O)C(C2=C(O)C(=O)C(C)=C(O)C2=O)=C(O)C1=O,-23.0%,?,?,16.3%,-13.8%,-1.3%
CC(=O)NC(C)c1ccc(Cl)c(Cl)c1 (stereo not drawn),-0.2%,i,i,13.5%,0.0%,0.0%
COc1ccc(/C=N\NC(=O)c2ccc(F)cc2)cc1COc1ccccc1C(N)=O,-20.3%,i,i,?,-0.6%,-4.9%
COc1cc(C2=NOC(C(=O)NCc3cccs3)C2)cc(OC)c1OC (stereo not drawn),-19.7%,2.06µM*,2.59µM*,-12.8%,7.31µM*,5.8µM*
COc1cc(-c2cc3nc(NCCOc4ccccc4)ccn3n2)cc(OC)c1OC,-48.1%,?,16.4µM*,?,9.2µM*,20.6µM*
CCOc1cc(/C=N/NC(=O)c2ccc(CN3CCOCC3)cc2)ccc1OCc1ccccc1,-6.0%,?,2.31µM*,-4.5%,-1.2%,0.4%
CCOC(=O)c1nc(N2CCN(c3ccc(F)cc3)CC2)c2c(C)noc2n1,-20.8%,i,i,-18.7%,·,·
O=C(CSc1nnc(SCc2ccccc2)s1)N/N=C/c1c[nH]c2ccccc12,-15.7%,i,i,-17.3%,-17.3%,-0.8%
CCCc1nc2oc3c(NCCN4CCOCC4)ncnc3c2c2c1CCCC2,-1.3%,i,1.84µM*,-15.6%,-8.5%,-1.5%
Cc1ccc(CCNC(=O)c2sc3ncccc3c2-n2c(C)ccc2C)cc1,-33.6%,i,i,11.2µM*,·,·
CCOC(=O)c1ccccc1NC(=O)COC(=O)CC(C)(C)CC1=NS(=O)(=O)c2ccccc2N1,-31.5%,?,?,?,·,·
CCC(C)NS(=O)(=O)c1ccc(S(=O)(=O)N2CCCC3(CCCCC3)C2)cc1 (stereo not drawn),-17.9%,5.8µM*,3.66µM*,0.0%,-28.6%,-19.0%
SMILES,HepG2 viability,KB-3-1 tox,KB-V1 cytotox,TGFb inhibitor,HT1080 IDH1KD tx,HT1080-NT tox
COc1ccc(/C=N/NC(=O)c2ccc3ccccc3c2)cc1OS(=O)(=O)c1ccc(NC(C)=O)cc1,-3.1%,?,i,?,?,6.31µM*
COc1ccc(-c2ccc(=O)n(Cc3ccccc3)n2)cc1,-35.2%,i,i,?,-1.5%,1.0%
Cc1cc2[nH]c3ccccc3c2c(C)n1,-7.7%,?,16.4µM*,?,?,-29.8%
CC(=O)N1CCc2c(sc3c2c(=O)n(-c2ccccc2)c(=O)n3CC(=O)c2ccc(F)cc2)C1,-15.0%,i,i,?,·,·
Cc1cc(=O)c2cc(Br)ccc2[nH]1,-29.8%,i,16.4µM*,5.9%,-27.4%,-4.5%
CC1CCCN(CCCNC(=O)c2ccc3c(c2)N(Cc2ccccc2F)C(=O)c2ccccc2S3(=O)=O)C1 (stereo not drawn),11.2µM*!,?,i,?,?,25.9µM*
O=C1/C(=C/Nc2ccc3c(c2)OCO3)CCc2ccccc21,-67.7%,?,23.1µM*,?,?,?
COc1cccc(/C=C/c2nccc3ccccc23)c1OC,-8.4%,?,?,3.3%,·,·
Cc1ccc(S(=O)(=O)Oc2cccc(/C=N/Nc3ccc(C(=O)O)cc3)c2)cc1,-10.4%,i,i,-14.6%,-14.3%,-19.0%
Cc1c(C(=O)NCc2cccnc2)oc2ccc(S(=O)(=O)N3CCCCCC3)cc12,-16.0%,?,5.17µM*,4.5%,-11.8%,-16.9%
COc1ccc(-c2nc3ccccn3c2Nc2ccccc2C)cc1,·,·,·,·,-20.8%,-26.0%
CCOc1cc(/C=N/Nc2cc(C)nc(-n3nc(C)cc3C)n2)ccc1O,-37.4%,i,i,?,5.8µM*,5.8µM*
O=C(c1cccs1)N1CCC(c2nc(-c3ccc(S(=O)(=O)N4CCOCC4)cc3)no2)CC1,-9.2%,16.4µM*,5.8µM*,-0.7%,-27.9%,-6.0%
Cc1cccc(-c2nc(CSc3nncn4c3cc3oc(C)cc34)c(C)o2)c1,3.4%,i,i,-3.5%,·,·
COc1ccc(Cl)cc1NC(=O)Cn1c2ncccc2c(=O)n1-c1ccc(C)c(C)c1,-17.3%,·,·,-8.1%,·,·
Cc1cc(Cl)ccc1OCC(=O)NC(=S)Nc1ccccc1N1CCOCC1,-15.0%,i,i,-6.7%,-0.4%,11.3%
O=C(NCc1ccccc1Cl)C1CCCN(c2nc3ccccc3n3cccc23)C1 (stereo not drawn),-18.3%,·,·,-19.7%,·,·
CCOC(=O)c1cccc(NC(=O)c2cc(-c3ccc(Cl)s3)nc3ccccc23)c1,6.0%,i,i,-7.6%,·,·

# High-throughput results from PubChem BioAssay.
